Assay outcomes (PubChem BioAssay)
GCN5L2 inh – qHTS Assay for Inhibitors of GCN5L2. Potency, µM (series often up to 58.9 µM), most hits filed as inhibitors. GCN5L2 HAT assay, ThioGlo1 CoA-SH fluorescence. actives 0.21% (n = 390,000). Histone acetyltransferase KAT2A (Homo sapiens), Q92830
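qHTS, 1536-well. 20nM enzyme, pH 7.5 HEPES/EDTA/Tween-20 buffer; 15 min compound preinc., RT. Start: 75uM H3(1-25), 70uM AcCoA, 50uM ThioGlo1. Read Ex340/Em540 at t=0 (autofluorescence flag) and t=20 min.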
TrxR1 inh – qHTS Assay for Inhibitors of Mammalian Selenoprotein Thioredoxin Reductase 1 (TrxR1): qHTS; Thioredoxin reductase 1, cytoplasmic (Rattus norvegicus), O89049; actives 1% (n = 390,000); AID 588453, 2011; recombinant rTrxR1, NADPH fluorescence consumption, selenite substrate; Potency, µM (series often up to 114 µM), most hits filed as inhibitors; also: nearly all actives have a fitted effect of over 65% in size
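Rat TrxR1 (90 nM in the dispensed reagent) was pre-reduced with 400 uM NADPH for 5 min at room temperature, then incubated with compound for 15 min. After 400 uM selenite was added, NADPH fluorescence (Ex 340/Em 450 nm) was followed for 8 min.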
Pin1 inh – qHTS Assay to Find Inhibitors of Pin1. AID 504891, 2011. Peptidyl-prolyl cis-trans isomerase NIMA-interacting 1 (Homo sapiens), Q13526. actives 0.009% (n = 390,000). Potency, µM (doses to about 115 µM), actives largely listed as inhibitors. Pin1 FP peptide displacement, HiFluor488, 10 min; active = well fitted inhibition curve with a large enough effect in the polarisation, with a control signal flat, not every such curve was filed as active; inconclusive = small, poorly fitted or top-dose-only effect, or effect the other way, or a change in a side signal; inactive = no such curve, though single readings can be large or run the other way; the % refers to the polarisation
Target sequence (Q13526 whole entry, looked up): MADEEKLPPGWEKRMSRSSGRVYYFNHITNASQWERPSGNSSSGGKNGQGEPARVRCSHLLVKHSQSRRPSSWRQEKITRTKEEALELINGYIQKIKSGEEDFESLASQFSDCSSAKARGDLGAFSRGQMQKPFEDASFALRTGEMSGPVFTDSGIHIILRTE
TrxR1 substrate – qHTS Assay for Substrates of Mammalian Selenoprotein Thioredoxin Reductase 1 (TrxR1): qHTS; purified TrxR1 substrate turnover, NADPH consumption readout; Potency, µM (titrated, usually from 114 µM); actives 0.01% (n = 390,000); also: nearly all actives have a fitted effect of over 50% in size
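Rat TrxR1, dispensed at 90 nM, was prereduced with 400 uM NADPH (final) for 5 min at ~22 deg C, then incubated with compound 15 min before 400 uM selenite. A first-read NADPH fluorescence drop versus no-compound background flagged substrates.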
GALK inh – qHTS Assay for Inhibitors of Human Galactokinase (GALK); P51570; actives 0.007% (n = 270,000); Purified GALK, Kinase-Glo residual ATP luminescence; Potency, µM (doses to about 57.5 µM), actives largely listed as inhibitors
Target sequence (P51570 whole entry, looked up): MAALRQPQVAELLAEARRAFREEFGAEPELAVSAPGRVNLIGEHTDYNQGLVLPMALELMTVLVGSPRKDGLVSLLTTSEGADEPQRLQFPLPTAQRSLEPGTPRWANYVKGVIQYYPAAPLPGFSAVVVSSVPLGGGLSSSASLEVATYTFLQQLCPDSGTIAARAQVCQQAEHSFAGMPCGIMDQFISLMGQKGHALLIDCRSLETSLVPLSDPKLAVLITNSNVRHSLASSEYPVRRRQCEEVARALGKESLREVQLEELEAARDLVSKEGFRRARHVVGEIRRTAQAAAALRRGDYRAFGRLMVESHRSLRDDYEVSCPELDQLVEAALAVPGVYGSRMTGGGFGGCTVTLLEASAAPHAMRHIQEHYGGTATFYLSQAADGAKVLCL
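Human GALK (5 nM) with 35 uM ATP and 100 uM galactose in 20 mM HEPES pH 8.0, 5 mM MgCl2, 60 mM NaCl, 1 mM DTT, 0.01% BSA. After 1 h at room temperature, leftover ATP was read by Kinase-Glo Plus luminescence.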
Giardia killer – Small Molecules that selectively kill Giardia lamblia: qHTS. activity change, % at 7.66 µM, hits read low. actives 0.15% (n = 340,000). Giardia lamblia trophozoite viability. AID 540267, 2011; in the data active = activity change below about -80%; inconclusive = between about -30% and that limit;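 also: parasites exposed to compound for two days anaerobically before the ATP read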
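Each well holds 100 Giardia trophozoites and compound. After two days (48 hrs) at 37 deg C in anaerobic conditions, ATP is quantified by luminescence.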
Large screens that a line does not name were inactive; ! = not active in a repeat. Rows were chosen to be rich in hits. Some 1.3% of all compounds tested hit in one or more screens of this group. Unless noted, calls follow the shape of the dose curve; as a rule, active = well fitted curve in the direction sought with a large enough effect; inconclusive = small, poorly fitted or top-dose-only effect, or another doubt; inactive = no such curve, though single readings can be large; an effect the other way counts as inactive or inconclusive.

CC(C)CC(CSc1ccc(Br)cc1)N1CCN(C)CCC1=O (stereo not given)	none (no result: GCN5L2 inh, GALK inh)
O=C(/C=C/c1ccc(Br)o1)NC(c1ccccc1)c1ccccc1	TrxR1 inh 20µM
CCOC(=O)Nc1ccc2c(c1)nc(CN1CCN(C(C)=O)CC1)n2C	none
O=C(O)c1cccc(Cn2c(Cl)c(/C=N/NC(=O)c3ccccc3)sc2=O)c1	none
COc1ccc(-c2ccc3ncnc(NCC4CCCO4)c3c2)cc1OC (stereo not given)	none (no result: GCN5L2 inh, TrxR1 inh, TrxR1 substrate, GALK inh, Giardia killer)
COc1cccc(C(c2c(O)cc(C)n(Cc3ccco3)c2=O)N2CCC(C)CC2)c1 (stereo not given)	none (no result: GALK inh, Giardia killer)
Cc1cc(C)nc(SCc2cc(=O)c(OC(=O)c3ccc(S(=O)(=O)N(C)C)cc3)co2)n1	GCN5L2 inh inconclusive, TrxR1 inh 50µM
COc1ccc(NC(=O)C2CCN(c3cc(C)nc4c(-c5ccc(Cl)cc5)c(C)nn34)CC2)cc1	none (no result: GALK inh, Giardia killer)
CCC(=O)NC(=S)Nc1ccccc1C(=O)OC	TrxR1 inh 50µM, Giardia killer inconclusive
COc1ccc(C(=O)N(Cc2cccs2)Cc2cccs2)c(O)c1	none (no result: GCN5L2 inh, TrxR1 inh, TrxR1 substrate, GALK inh, Giardia killer)
COc1cccc(-c2nc(CS(=O)(=O)CC(=O)NCCN3CCOCC3)c(C)o2)c1	none
Cc1nc([N+](=O)[O-])c(Br)n1CC(=O)c1ccc(F)cc1	TrxR1 inh 2.5µM
CCOC(=O)C1CCN(C(=O)Nc2ccc3nc(-c4ccco4)c(-c4ccco4)nc3c2)CC1	GCN5L2 inh inconclusive, TrxR1 inh 3.2µM, Pin1 inh inconclusive
Cc1ccc(-c2nn(-c3ccccc3)cc2C2SCC(=O)N2Cc2ccccc2)o1 (stereo not given)	TrxR1 inh 56.2µM
CCOc1ccc(/C=C/C(=O)Nc2sc3c(c2C(=O)OC)C(C(=O)OC)CC3)cc1 (stereo not given)	GCN5L2 inh inconclusive (no result: GALK inh, Giardia killer)
CC[C@@]12CCCN3CCc4c(n(c5ccccc45)[C@](O)(C(=O)OC)C1)[C@H]32	GCN5L2 inh 13µM! (no result: TrxR1 inh, Pin1 inh, TrxR1 substrate, GALK inh, Giardia killer)
O=C(O)c1cccc(Cn2c(Cl)c(/C=N/NC(=O)c3cc4ccccc4cc3O)sc2=O)c1	GCN5L2 inh inconclusive, Pin1 inh inconclusive
O=C(Cn1c(=O)n(Cc2ccco2)c(=O)c2sc3ccccc3c21)Nc1ccccc1C(F)(F)F	none (no result: GALK inh, Giardia killer)
CC1(C)CCC[C@]2(C)[C@H]3Cc4cc(O)ccc4O[C@]3(C)CC[C@@H]12	Pin1 inh inconclusive (no result: GALK inh)
Cc1c(CC(=O)N2CCCCC2)c(=O)oc2cc(O)ccc12	TrxR1 inh 56µM (no result: GALK inh, Giardia killer)
Cc1ccnc(SCc2cc(=O)c(OC(=O)c3ccc(Br)o3)co2)n1	TrxR1 inh inconclusive
c1ccc2c(c1)SCc1c-2[nH]c2ccccc12	GCN5L2 inh 22µM (no result: TrxR1 inh, Pin1 inh, TrxR1 substrate, GALK inh, Giardia killer)
CCOC(=O)c1cc([N+](=O)[O-])sc1NC(=O)CC	Giardia killer -86
Cc1cc2c(c(=O)o1)C1O[C@](c3ccsc3)(Cc3ccccc31)O2	none (no result: TrxR1 inh, Pin1 inh, TrxR1 substrate, GALK inh, Giardia killer)
CCCOc1cccc(NC(=O)c2c(-c3ccccc3Cl)noc2C)c1	none (no result: GALK inh, Giardia killer)
CCC(=O)Nc1ccc2c(c1)nc(CN1CCN(C(C)=O)CC1)n2C	GCN5L2 inh 32µM
Cc1cc2c(s1)c1cnn(Cc3ccc(F)c(C)c3)c(=O)c1n2C	none (no result: GCN5L2 inh, TrxR1 inh, TrxR1 substrate, GALK inh, Giardia killer)
O=C(Nc1ccc(S(=O)(=O)N2CCCCC2c2cccnc2)cc1)c1ccc(Br)cc1 (stereo not given)	none (no result: GALK inh, Giardia killer)
COc1ccc(Cl)cc1S(=O)(=O)N1CCN(S(=O)(=O)c2ccc3c(c2)OCCO3)CC1	none (no result: GCN5L2 inh, TrxR1 inh, TrxR1 substrate, GALK inh, Giardia killer)
CC1CCN(C(=O)COC(=O)/C=C/c2ccco2)CC1	TrxR1 inh 8.9µM, Pin1 inh inconclusive (no result: GALK inh)
COC(=O)c1cccc(Cn2c(Cl)c(/C=N/Nc3ccccc3C)sc2=O)c1	TrxR1 inh 22.4µM
COC(=O)c1ccc([C@H]2Nc3ccc(S(=O)(=O)Nc4ccc(C)cc4)cc3[C@H]3C=CC[C@H]32)cc1	TrxR1 inh 50µM (no result: GALK inh, Giardia killer)
CCN(CC(=O)Nc1ccc(NC(C)=O)cc1)C(=O)c1cccc(S(=O)(=O)N2CCc3ccccc3C2)c1	none (no result: GALK inh)
